According to the supplement of paper PMC10849652:
About 7,900 targets were measured; listed, in parts, are those with a hit and a random draw of the rest. About 0.6% of all pairs of compound and target were hits. A number with no mark means an inactive call.

compound: CC1=NC(=CC=C1)C2=C(N=C(N2)C(C)(C)C)C3=CC4=NC=CN=C4C=C3; assay: log2 fold change, soluble protein after heating vs DMSO (PISA); higher = thermal stabilisation; K562 cells, 10 uM, 30 min; active = over 0.2 and 3.5 SD of the protein, either way, in both replicates (recomputed)
In short: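 Soluble protein was quantified by TMTpro 16plex LC-MS/MS after channel sums were equalised. It was obtained as the supernatant after 21,000xg for 90 min from pooled aliquots of K562 cells (2×10^6 cells/mL, 10 μM compound, 30 min) heated for 3 min across 48°C-58°C and extracted in PBS with 0.5% NP-40 at 4°C. Thermal stability values are relative to control samples and come from duplicates. They are given as log2 fold changes.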

Sequence of UniProt P49116 (P49116 whole entry, looked up): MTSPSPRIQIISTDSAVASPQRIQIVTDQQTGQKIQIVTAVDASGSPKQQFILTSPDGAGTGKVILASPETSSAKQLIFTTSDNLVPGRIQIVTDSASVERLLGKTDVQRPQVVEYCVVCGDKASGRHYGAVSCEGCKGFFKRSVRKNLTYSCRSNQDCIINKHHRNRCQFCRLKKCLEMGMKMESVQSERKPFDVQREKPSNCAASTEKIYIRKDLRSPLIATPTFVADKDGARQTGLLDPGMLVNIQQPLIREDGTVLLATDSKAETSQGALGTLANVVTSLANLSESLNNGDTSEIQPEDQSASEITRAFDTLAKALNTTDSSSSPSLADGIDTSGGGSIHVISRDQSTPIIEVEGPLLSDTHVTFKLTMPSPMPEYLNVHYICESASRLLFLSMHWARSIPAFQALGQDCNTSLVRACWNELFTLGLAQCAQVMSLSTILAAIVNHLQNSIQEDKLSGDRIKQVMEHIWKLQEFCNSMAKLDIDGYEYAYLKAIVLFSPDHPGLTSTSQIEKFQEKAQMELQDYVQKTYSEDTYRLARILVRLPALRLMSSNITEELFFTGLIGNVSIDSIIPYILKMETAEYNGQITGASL
Sequence of UniProt Q8N4C8 (Q8N4C8 whole entry, looked up): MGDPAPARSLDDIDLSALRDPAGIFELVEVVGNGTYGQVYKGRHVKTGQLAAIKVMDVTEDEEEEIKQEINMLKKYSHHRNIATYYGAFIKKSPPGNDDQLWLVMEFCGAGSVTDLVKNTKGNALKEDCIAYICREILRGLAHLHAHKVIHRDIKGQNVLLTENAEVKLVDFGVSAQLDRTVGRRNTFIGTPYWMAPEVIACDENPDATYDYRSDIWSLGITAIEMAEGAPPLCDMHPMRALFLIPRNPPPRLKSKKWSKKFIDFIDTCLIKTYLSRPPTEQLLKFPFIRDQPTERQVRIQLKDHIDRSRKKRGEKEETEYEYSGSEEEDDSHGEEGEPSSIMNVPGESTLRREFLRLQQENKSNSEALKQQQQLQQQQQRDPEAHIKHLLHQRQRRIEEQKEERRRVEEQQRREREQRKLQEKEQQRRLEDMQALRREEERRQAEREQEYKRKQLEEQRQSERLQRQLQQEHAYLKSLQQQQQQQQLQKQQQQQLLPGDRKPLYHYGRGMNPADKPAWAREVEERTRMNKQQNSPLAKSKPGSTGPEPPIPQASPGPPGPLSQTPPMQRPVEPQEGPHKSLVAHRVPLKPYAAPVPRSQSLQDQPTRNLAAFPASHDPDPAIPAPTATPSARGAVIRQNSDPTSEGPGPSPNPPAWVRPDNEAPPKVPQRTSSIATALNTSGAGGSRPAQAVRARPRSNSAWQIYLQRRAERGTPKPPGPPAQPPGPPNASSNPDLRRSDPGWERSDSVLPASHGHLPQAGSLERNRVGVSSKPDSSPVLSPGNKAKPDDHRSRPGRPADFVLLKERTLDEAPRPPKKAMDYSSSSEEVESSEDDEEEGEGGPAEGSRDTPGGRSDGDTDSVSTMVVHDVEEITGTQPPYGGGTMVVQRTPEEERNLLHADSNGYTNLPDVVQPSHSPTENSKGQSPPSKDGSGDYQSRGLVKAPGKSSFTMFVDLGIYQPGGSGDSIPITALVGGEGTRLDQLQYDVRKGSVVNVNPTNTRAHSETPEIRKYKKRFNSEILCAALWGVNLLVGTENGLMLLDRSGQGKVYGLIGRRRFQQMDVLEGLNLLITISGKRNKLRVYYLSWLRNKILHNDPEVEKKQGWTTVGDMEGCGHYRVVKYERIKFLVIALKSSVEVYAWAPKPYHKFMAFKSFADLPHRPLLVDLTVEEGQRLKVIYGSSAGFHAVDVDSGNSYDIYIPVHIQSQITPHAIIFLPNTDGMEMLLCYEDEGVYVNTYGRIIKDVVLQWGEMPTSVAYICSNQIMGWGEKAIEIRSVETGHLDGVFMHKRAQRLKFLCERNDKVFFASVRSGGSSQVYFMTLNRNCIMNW
Sequence of UniProt Q9Y5B8 (Q9Y5B8 whole entry, looked up): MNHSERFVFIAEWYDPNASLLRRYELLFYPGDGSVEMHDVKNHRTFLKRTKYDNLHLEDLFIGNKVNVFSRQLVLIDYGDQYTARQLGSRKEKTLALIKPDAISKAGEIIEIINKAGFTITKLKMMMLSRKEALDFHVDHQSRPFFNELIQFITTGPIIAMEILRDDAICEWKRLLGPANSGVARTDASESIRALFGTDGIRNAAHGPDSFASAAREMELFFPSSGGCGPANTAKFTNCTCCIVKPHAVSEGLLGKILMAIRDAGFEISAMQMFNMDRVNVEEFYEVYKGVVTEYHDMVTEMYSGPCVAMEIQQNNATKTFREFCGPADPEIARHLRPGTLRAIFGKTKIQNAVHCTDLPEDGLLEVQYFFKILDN
Sequence of UniProt Q8TEM1 (Q8TEM1 whole entry, looked up): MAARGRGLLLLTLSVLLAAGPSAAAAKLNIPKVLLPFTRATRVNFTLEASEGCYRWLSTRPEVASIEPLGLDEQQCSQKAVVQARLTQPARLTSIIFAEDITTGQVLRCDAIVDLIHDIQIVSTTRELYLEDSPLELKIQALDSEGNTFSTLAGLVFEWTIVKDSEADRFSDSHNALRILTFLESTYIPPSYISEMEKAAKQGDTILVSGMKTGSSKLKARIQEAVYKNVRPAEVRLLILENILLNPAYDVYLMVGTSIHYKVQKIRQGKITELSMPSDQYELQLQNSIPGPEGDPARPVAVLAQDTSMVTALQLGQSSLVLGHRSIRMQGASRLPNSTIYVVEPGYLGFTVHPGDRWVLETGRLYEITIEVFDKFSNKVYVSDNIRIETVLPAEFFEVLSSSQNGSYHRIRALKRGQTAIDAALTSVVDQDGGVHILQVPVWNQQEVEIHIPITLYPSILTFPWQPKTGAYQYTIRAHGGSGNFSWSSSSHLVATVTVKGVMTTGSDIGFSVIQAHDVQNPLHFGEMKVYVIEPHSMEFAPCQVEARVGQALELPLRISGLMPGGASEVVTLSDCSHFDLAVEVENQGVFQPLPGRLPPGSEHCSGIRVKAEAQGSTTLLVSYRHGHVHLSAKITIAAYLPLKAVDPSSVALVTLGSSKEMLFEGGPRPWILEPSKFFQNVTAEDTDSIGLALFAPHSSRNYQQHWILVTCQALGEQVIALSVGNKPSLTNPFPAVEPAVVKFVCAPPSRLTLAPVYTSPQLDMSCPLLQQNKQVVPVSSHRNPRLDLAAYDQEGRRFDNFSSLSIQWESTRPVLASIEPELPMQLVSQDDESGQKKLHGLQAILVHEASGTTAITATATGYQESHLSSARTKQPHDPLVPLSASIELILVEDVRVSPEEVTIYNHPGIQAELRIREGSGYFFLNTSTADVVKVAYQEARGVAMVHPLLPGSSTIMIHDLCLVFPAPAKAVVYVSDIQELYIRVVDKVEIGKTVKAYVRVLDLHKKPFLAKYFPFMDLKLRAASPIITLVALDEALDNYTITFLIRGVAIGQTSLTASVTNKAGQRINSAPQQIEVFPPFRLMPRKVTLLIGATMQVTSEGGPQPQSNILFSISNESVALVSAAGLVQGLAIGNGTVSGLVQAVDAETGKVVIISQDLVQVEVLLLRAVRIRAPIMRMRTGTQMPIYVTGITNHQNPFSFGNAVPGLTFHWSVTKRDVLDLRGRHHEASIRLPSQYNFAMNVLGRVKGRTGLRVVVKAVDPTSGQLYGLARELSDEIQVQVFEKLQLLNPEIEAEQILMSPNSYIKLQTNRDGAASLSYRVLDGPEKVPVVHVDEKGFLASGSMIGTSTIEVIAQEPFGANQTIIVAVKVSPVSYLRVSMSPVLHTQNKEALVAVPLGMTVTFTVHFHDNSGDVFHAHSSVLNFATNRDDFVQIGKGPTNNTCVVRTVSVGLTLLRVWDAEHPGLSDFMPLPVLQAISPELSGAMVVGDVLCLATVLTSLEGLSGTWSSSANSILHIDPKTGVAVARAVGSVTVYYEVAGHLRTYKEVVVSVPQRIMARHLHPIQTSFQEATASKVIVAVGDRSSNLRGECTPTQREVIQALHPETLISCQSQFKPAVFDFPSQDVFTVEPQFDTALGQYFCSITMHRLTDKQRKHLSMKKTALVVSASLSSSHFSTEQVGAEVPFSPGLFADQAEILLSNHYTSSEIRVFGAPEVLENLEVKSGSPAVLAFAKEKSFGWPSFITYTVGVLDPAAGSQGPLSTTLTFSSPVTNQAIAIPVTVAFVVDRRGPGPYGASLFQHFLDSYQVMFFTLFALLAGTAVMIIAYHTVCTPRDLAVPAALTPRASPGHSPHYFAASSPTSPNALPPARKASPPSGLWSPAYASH
Sequence of UniProt Q9Y2X3 (Q9Y2X3 whole entry, looked up): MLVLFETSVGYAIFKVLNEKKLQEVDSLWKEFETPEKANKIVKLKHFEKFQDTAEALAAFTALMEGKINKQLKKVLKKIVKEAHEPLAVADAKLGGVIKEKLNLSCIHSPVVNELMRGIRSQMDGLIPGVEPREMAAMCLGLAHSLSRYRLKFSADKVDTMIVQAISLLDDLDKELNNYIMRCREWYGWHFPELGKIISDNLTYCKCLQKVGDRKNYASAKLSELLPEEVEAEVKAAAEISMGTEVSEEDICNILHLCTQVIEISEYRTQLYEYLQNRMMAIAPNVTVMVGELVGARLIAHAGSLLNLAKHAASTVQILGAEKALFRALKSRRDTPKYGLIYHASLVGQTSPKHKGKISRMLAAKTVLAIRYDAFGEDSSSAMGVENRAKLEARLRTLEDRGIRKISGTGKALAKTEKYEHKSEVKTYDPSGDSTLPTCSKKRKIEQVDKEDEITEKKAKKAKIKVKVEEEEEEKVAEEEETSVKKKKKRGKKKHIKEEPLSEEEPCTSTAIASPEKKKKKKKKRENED
Sequence of UniProt P15559 (P15559 whole entry, looked up): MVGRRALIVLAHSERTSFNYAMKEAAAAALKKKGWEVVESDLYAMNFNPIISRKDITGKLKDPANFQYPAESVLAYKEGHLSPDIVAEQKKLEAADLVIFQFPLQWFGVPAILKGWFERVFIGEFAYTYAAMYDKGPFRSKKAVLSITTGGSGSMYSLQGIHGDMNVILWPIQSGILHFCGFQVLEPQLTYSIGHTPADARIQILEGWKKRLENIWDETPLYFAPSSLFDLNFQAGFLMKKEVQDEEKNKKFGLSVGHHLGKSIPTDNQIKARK

| Target | log2 fold change |
| --- | --- |
| MRPS9 (UniProt P82933) | 0.02 |
| NMNAT1 (UniProt Q9HAN9) | -0.196 |
| NOP53 (UniProt Q9NZM5) | -0.163 |
| MT-ND4 (UniProt P03905) | 0.048 |
| NHLRC2 (UniProt Q8NBF2) | -0.014 |
| NME7 (UniProt Q9Y5B8) | 0.059 |
| MRPS16 (UniProt Q9Y3D3) | 0.132 |
| NR2C2 isoform 2 (UniProt P49116) | -0.034 |
| MORC3 (UniProt Q14149) | 0.059 |
| NQO1 (UniProt P15559) | 0.025 |
| NDUFA7 (UniProt O95182) | -0.021 |
| NOB1 (UniProt Q9ULX3) | 0.027 |
| NOP58 (UniProt Q9Y2X3) | -0.073 |
| NEMP1 (UniProt O14524) | -0.022 |
| NA, A0A0B4J2A0 | -0.006 |
| OSBPL8 (UniProt Q9BZF1) | -0.027 |
| NFX1 (UniProt Q12986) | 0.004 |
| OTUD4 (UniProt Q01804) | -0.069 |
| NUMB (UniProt P49757) | -0.046 |
| MUL1 (UniProt Q969V5) | -0.004 |
| OXR1 (UniProt Q8N573) | 0.052 |
| NUP210 (UniProt Q8TEM1) | 0.035 |
| MINK1 (UniProt Q8N4C8) | 0.029 |
| NUDT1 (UniProt P36639) | -0.164 |
